# Several values for one entry are separate records, joined by “and”; a condition that tells them apart may be missing. Identical values can stand only once. Results filed as inconclusive are left out. Unmarked numbers belong to inactive results. Activity calls are given as the source filed them. Calls come from the whole dose curve; as a rule, active = well fitted activation curve with a large enough effect in the repeat runs; inconclusive = weak or mixed curves; inactive = flat fitted curve, though single readings scatter.
# Experiment: A CellTox Green Cytotoxicity Assay to monitor cytotoxicity in HEK293 cells - 40 hour (AID 1224871); note: nearly all actives have a fitted effect of over 45% in size
# Settings: CellTox Green fluorescence; series mostly up to 76.8 µM; cytotoxicity increase: at the top concentration
# From the text: National Center for Advancing Translational Sciences [NCATS]
# NIH Chemical Genomics Center [NCGC]
# U.S. Environmental Protection Agency [EPA]
# National Institutes of Environmental Health Sciences [NIEHS]
# National Toxicology Program [NTP]
# Cell-based models are critical for drug discovery. Determining the natural cytotoxic effects resulting from test compounds is an essential research activity. A CellTox Green Cytotoxicity Assay to monitor cytotoxicity in real time of continues cell culture during 40 hours of the compound treatment was used to screen Tox21 10K library compounds in Hek293 cells. CellTox Green Cytotoxicity Assay is a nonlytic, homogeneous, biofluorescent method to measure cytotoxicity in cell culture after experimental manipulation. The assay system uses a proprietary asymmetric cyanine dye that is excluded from viable cells but preferentially stains the dead cell's DNA. […] Viable cells produce no appreciable increases in fluorescence. Therefore, the fluorescence signal produced by the binding interaction with dead cell DNA is proportional to cytotoxicity.
# The mixture of Hek293 cell suspension and reagents were dispensed at 600cells/6 ul/well in 1536-well tissue culture treated black solid bottom plates using a Multidrop dispenser. After the assay plates were incubated at a 37 C/5% CO2 incubator for 5 hours, 23 nL of compounds dissolved in DMSO, positive and negative controls was transferred to the assay plate by a pintool work station. The plates were incubated at 37 C for 40 hours. The fluorescence intensity were measured at 0h, 8h, 16h, 24h, 32h and 40h time points using ViewLux plate reader during compound treatment.
# % is set by controls: 0 for no effect and ±100 for the full control effect; potency is the fitted concentration of half-maximal effect.
Structure (SMILES),cytotoxicity increase,Potency
O=C(O)CC(=O)O,-7.67%,
CCc1cccc(C)c1,-4.05%,
OCCCS,-6.13%,
CC(C)c1cccc(C(C)C)c1N1C(=O)c2ccc(O)cc2C1=O,,49 µM (active)
C=CCCCCCCC=C,-2.21%,
CCCC(C)CCC(C)=O (stereo not given),0.914%,
O=C[C@H](O)[C@H](O)[C@H](O)CO,1.57%,
CCC(C)c1ccccc1 (stereo not given),-7.82%,
CCc1c(Br)c(Br)c(Br)c(Br)c1Br,-4.68%,
Cc1cnccn1,2.92%,
CN(C)CCOC(c1ccccc1)c1ccccc1 (tested in a mixture with another compound),-2.53%,
CCOCN(C(=O)CS(=O)(=O)O)c1c(C)cccc1CC,-17.3%,
SCCCCCCCCS,4.94%,
CC(C)(c1cc(Br)c(O)c(Br)c1)c1cc(Br)c(O)c(Br)c1,,inactive
CCCCCCCC/C=C\CCCCCCCC(=O)N(C)CC(=O)O,,34.7 µM (active)
Cc1c(C(=O)O)cccc1[N+](=O)[O-],-15.9%,
CC(C)N=C(N)/N=C(\N)Nc1ccc(Cl)cc1,0.225% [at 35.3 µM],
Cc1cccc(C)c1NC(=O)CN1CCN(CCCC(c2ccc(F)cc2)c2ccc(F)cc2)CC1,,21.3 µM (active)
CCN(CC)CCNc1ccc(CO)c2sc3ccccc3c(=O)c12,,23.9 µM (active)
O=C1NCCN1CCN1CCC(c2cn(-c3ccc(F)cc3)c3ccc(Cl)cc23)CC1,,23.9 µM (active)

Structure (SMILES),cytotoxicity increase,Potency
CCCCCCCCCCCCCCCCCO,-18.9% [at 15.8 µM],
Cc1cccc(C)n1,-0.349%,
CCC(C)C(=O)OC (stereo not given),-11.4%,
CC(C)=CCCC(C)O (stereo not given),15.5%,
CN1CN(C)CN(C)C1,2.87%,
C/C=C/CO,1.58%,
c1ccc(Sc2ccccc2)cc1,5.69%,
CCCCCCCCCCCCOC(=O)c1cc(O)c(O)c(O)c1,,34.5 µM (active) and 49 µM (active)
Clc1ccccc1CN1CCc2sccc2C1,27.6% [at 35.3 µM],
CC(C)(C)CC(C)(C)c1ccccc1O,,39.1 µM (active)
COc1ccc2sc(C(=O)Nc3nnn[nH]3)c(OC(C)C)c2c1,1.18%,
Cc1cccc(N(C)C)c1,-0.533%,
CCO[Si](C)(C)OCC,0.283%,
S=C(SSSSSSC(=S)N1CCCCC1)N1CCCCC1,,0.241 µM (active)
C=CC(=O)OCCN(CC)CC,-10.6%,
c1ccc(Nc2cccc3ccccc23)cc1,20.4%,
CC1CCCNC1 (stereo not given),-7.97%,
NC1(c2ccc(-c3nc4ccn5c(=O)[nH]nc5c4cc3-c3ccccc3)cc2)CCC1,,26.8 µM (active)
CC(C)=C1CC[C@@H](C)CC1=O,-2%,
CN1[C@@H]2CC[C@@H]1CC(OC(=O)C(CO)c1ccccc1)C2 (stereo not given in full),28.7% [at 35.3 µM],
